Measurements from PubChem BioAssay (EPA / NIEHS).
Active and inactive are the calls of the source. The calls were made as follows: active = hit-call score of the fitted dose curve at least 0.9, where 1 is the maximum; inactive = score below 0.9.

read-out: Bcl-2 (BAX) gene, BAX (gene 581); assay: LTEA_HepaRG_BAX: Life Technologies and Expression Analysis (LTEA) Assay for Bcl-2 (BAX) gene using HepaRG (AID 2283470); conditions: mRNA level, 48 h; actives raise or lower the signal
Description: LTEA_HepaRG is a cell based, multiplexed-readout assay that uses HepaRG, a human liver cell line, with measurements taken at 48 hours after chemical dosing on a 96-well plate.LTEA_HepaRG_BAX is one of 102 assay component(s) measured in the LTEA HepaRG cell culture assay. It is a marker of Cell proliferation, survival, death.Data from the assay component LTEA_HepaRG_BAX was analyzed into 1 endpoint. This assay endpoint, LTEA_HepaRG_BAX, was analyzed with bidirectional fitting relative to DMSO as the negative control and baseline of activity. Using a type of inducible reporter, measures of mRNA induction for gain or loss-of-signal activity can be used to understand regulation of transcription factor activity. To generalize the intended target to other relatable targets, this assay endpoint is annotated to the cell cycle intended target family, where the subfamily is Cell proliferation, survival, death.
A total of 1060 chemcials from the ToxCast library were tested in eight-point concentration-response experiments. Cell culture and cytotoxicity assays were conducted at Thermo Fisher Scientific's Custom Services facility (Madison, WI). A single lot of human HepaRG cells (Thermo Fisher Scientific, Frederick, MD) was used for the cell culture experiments. 96-well format collagen type I coated plates of human HepaRG cells were prepared using established methods. Briefly, cryopreserved HepaRG cells were thawed, plated at a density of approximately 100,000 cells/well in HepaRG Thaw, Plate, and General Purpose media (HPRG770, Thermo Fisher Scientific), and incubated for 48 hours. 0.5% DMSO was selected as vehicle control to balance the requisite need of DMSO in HepaRG cultures to maintain differentiation (for example, baseline metabolism, proportions of hepatocytes vs. cholangiocytes), while enabling further hepatic receptor pathway activation (for example, PXR and CAR) in response to chemical exposure. 48 hours after plating, the culture medium was replaced with HepaRG Serum-Free Incudtion Media. Cells were exposed to each test chemical in duplicate and maintained in CO2 incubators for another 48 hours. Chemical plates were thawed to room temperature and 200x concentrations of treatment groups were prepared. 8-point conentration-reponse curves were made with the highest exposure at 100 uM, followed by half-log dilutions, all in 0.5% DMSO. Each test plate contained variouse controls, induction positive controls (1mM phenobarbital), cytotoxicity positive controls ([…] aflatoxin B1), vehicle controls (0.5% DMSO), and total lysis controls (0.5% DMSO). Cell morphology images were taken using an Essen IncuCyte FLR automated microscope, with six 96-well plates imaged in about 24 minutes. Images were captured and exported and JPEG files. Spent culture media was transfered to black-well plates for the LDH assay, and remaining media was sorted at -80 C for later use. Cells were treated with RLT buffer and frozen until shipped for gene expression analysis. Total RNA was isolated from the cell suspension in 75 uL of Buffer RLT (Qiagen, Germantown, MD 20874) by Quintiles/Expression Analysis (Durham, NC) using a custom isolation procedure. Total RNA from each plate well was transferred to a preamplification plate. Fluidigm's 96.96 Dynamic ArrayTM (Fluidigm, Amsterdam, the Netherlands) technology was used for gene expression analyses by quantitative reverse transcription polymerase chain reaction (qRT-PCR, performed by Quintiles/Expression Analysis, Durham, NC)89. Standard TaqManTM Assays (Applied Biosystems/ThermoFisher Scientific, Foster City, CA) were used to assess the expression of 93 genes selected based on their selectivity and sensitivity to important hepatic receptors known to be modulated by environmental chemicals; importance in human hepatocyte functionality; and hepatotoxicity. […]

Compound	outcome	AC50
Cc1ccc(N)cc1O	inactive	
CCCN(C1CCN(C(=O)C2CCNCC2)CC1)[C@@H]1CCc2ccc(OC)cc2C1	inactive	
CC(C)=CCC/C(C)=C/CO	inactive	
CCOC(=O)c1ccc(C2CCC(NC[C@H](O)COc3ccc(O)c(NS(C)(=O)=O)c3)CC2)cc1 (stereo not given in full)	inactive	
CCCC(=O)OCC	inactive	
O=C1CCC(N2C(=O)c3ccccc3C2=O)C(=O)N1 (stereo not given)	inactive	
Cc1ccc(S(=O)(=O)O)cc1C	inactive	
Cn1c(=O)cc(Oc2ccc(F)cc2F)c2cnc(NCC(C)(C)O)nc21	inactive	
CCN(C(=O)c1cc(C)cc(OC[C@H](C)Nc2ccncc2)c1)C(C)C	inactive	
CC(C)CCO	inactive	
CC(C)=CCCC(C)CCO (stereo not given)	inactive	
CCc1cc(SCc2sc(-c3ccc(C(F)(F)F)cc3)nc2CN2CCN(c3ccc(OC)cc3)CC2)ccc1OCC(=O)O		97.2 µM (active)
Cc1[nH]cnc1C[C@H]1CCc2c(C)c3ccccc3n2C1=O		28 µM (active)
O=C(CCCCCCCCc1cccnc1)N1CCC(C=C(c2ccccc2)c2ccccc2)CC1		30.9 µM (active)
CCOCCO	inactive	
CC[C@H]1CC[C@H](NCc2cc3c(cc2OC)[C@H]2C[C@H]2C(=O)N3C)[C@H](c2ccccc2)N1	inactive	
CCOC(=O)COc1ccc2c(c1)CC(NCC(O)c1cccc(Cl)c1)CC2 (stereo not given)	inactive	
Oc1ccc2c(c1)-c1ccccc1C2	inactive	
CCCCCCc1ccc(O)cc1O	inactive	
CCCCC(CC)COC(=O)CCCCCCCCC(=O)OCC(CC)CCCC (stereo not given)	inactive	

Compound	outcome	AC50
Cc1ccc(O)cc1	inactive	
CCCCC(CC)COC(=O)c1ccc(C(=O)OCC(CC)CCCC)cc1 (stereo not given)	inactive	
COC(=O)c1c(Cl)c(Cl)c(C(=O)OC)c(Cl)c1Cl	inactive	
CC1(C)C(=O)N(Br)C(=O)N1Br	inactive	
CNCc1ccc(NC(=O)c2c[nH]c3c2C(=O)CCC3)cc1	inactive	
Fc1ccccc1[C@@H](F)COC1CCC(Nc2ncnc3[nH]ncc23)CC1 (stereo not given in full)		50 µM (active)
CCC(C)(C)C(=O)O[C@H]1C[C@@H](C)C=C2C=C[C@H](C)[C@H](CC[C@@H]3C[C@@H](O)CC(=O)O3)[C@H]21	inactive	
Nc1ccc(Nc2ccccc2)cc1	inactive	
O=C(NS(=O)(=O)/C=C/c1ccccc1)c1ccc(F)cc1Cl	inactive	
O=C(O)CC(O)C(=O)O (stereo not given)	inactive	
CC(C)=CCC/C(C)=C\CO	inactive	
C=CCCCCCCCCC(=O)O	inactive	
C1N2CN3CN1CN(C2)C3	inactive	
CCCCCCCCO	inactive	
COCCOCCOCCOC	inactive	
CC(C)c1cccc(C(C)C)c1N1C(=O)c2ccc(O)cc2C1=O		50 µM (active)
CC[C@H](C)C(=O)O[C@H]1C[C@@H](C)C=C2C=C[C@H](C)[C@H](CC[C@@H]3C[C@@H](O)CC(=O)O3)[C@H]21	inactive	
CNS(=O)(=O)c1cc(C(=O)N2CCC(CCN3C4CCC3CC(n3c(C)nc5ccccc53)C4)(c3cccc(F)c3)CC2)c(Cl)cc1F (stereo not given)	inactive	
O=C(O)c1cccc(N(Cc2cccnc2)c2ccc(OC(F)F)c(OC(F)F)c2)c1	inactive	
COc1cccc(-c2ccc(/C=C\CN3CCCCCC3)cc2Cl)c1		74.5 µM (active)
